Reference: PubChem BioAssay
The source made the active and inactive calls.

Legend:
[1] = system: PRMT1 (protein arginine N-methyltransferase 1); assay: PRMT1 binders on small-molecule microarrays, primary screen, biochemical, small-molecule microarray, 635 nm fluorescence (AID 1088); details: small-molecule microarray binding, higher = more signal;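 further: binding of Prmt1 protein to compounds spotted on small-molecule microarray slides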
[2] = yeast growth modulation, basal conditions, primary screen, YJM789 clinical isolate, OD600, 24 h (AID 1089);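 further: growth of clinical yeast isolate S. cerevisiae YJM 789 seeded 1000 cells per well; test concentration not given here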; details: S. cerevisiae YJM789 growth, higher = more signal, called active from +8 up or from −8 down
[3] = fission yeast growth modulation, primary screen, strain 972, OD600, 24 h, no modulator (AID 1090);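 further: basal condition with compound alone and no growth modifier present; test concentration not given here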; details: S. pombe 972 growth, higher = more signal, called active from +8 up or from −8 down
[4] = S. cerevisiae growth modulation with rapamycin, primary screen, strain BY4716, OD600, 96 h (AID 1091); details: higher = more signal, called active from +8 up or from −8 down; further: test concentration not given here
[5] = molecular target: Torsin-1A-interacting protein 2 (Homo sapiens) (UniProt Q8NFQ8); assay: LULL1 binders on small-molecule microarray, primary screen, cell lysate, human LULL1 lysate, 635/667 nm fluorescence (AID 1092); details: hLULL1 lysate binding, 635 nm fluorescence, higher = more signal;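 further: probe is lysate of COS7 cells overexpressing human LULL1; score merges per-feature 667 nm fluorescence with signal-to-noise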
[6] = E. coli growth modulation, two-sided OD650, primary screen, E. coli filamentation project, strain DRC41, 24 h (AID 1093); details: OD650, 24 h, higher = more signal, called active from +8 up or from −8 down;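 further: MC1000 strain lacking acrAB efflux and sulA so SOS filamentation is blocked; test concentration not given here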
[7] = small-molecule microarray binders of probe aLefty2, primary screen, biochemical, biotinylated probe, 635/667 nm fluorescence (AID 1094); details: higher = more signal;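 further: score merges spot fluorescence near 667 nm with spot signal-to-noise ratio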
[8] = system: Noggin (protein binding on small-molecule microarray); assay: Noggin binders on small-molecule microarray, primary screen, biochemical, 635/667 nm fluorescence (AID 1095); details: 635 nm fluorescence, higher = more signal;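 further: score merges 667 nm feature fluorescence with signal to noise over triplicate slides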
[9] = molecular target: Neurogenic locus notch homolog protein 3 (Homo sapiens) (UniProt Q9UM47); assay: NOTCH3 binders on small-molecule microarray, primary screen, biochemical, 635/667 nm fluorescence (AID 1096); details: NOTCH3 binding, 635 nm fluorescence, higher = more signal
[10] = small-molecule microarray binders of probe aEGFR, primary screen, biochemical, biotinylated probe, 635/667 nm fluorescence (AID 1097); details: higher = more signal;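 further: probe is a biotinylated anti-EGFR antibody binding compounds printed on slides; score combines fluorescence near 667 nm and signal to noise of each spot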
[11] = system: Plasmodium falciparum Sir2 (PF13_0152, Sir2A); assay: pfSir2 binders on small-molecule microarrays, primary screen, biochemical, small-molecule microarray, 635 nm fluorescence (AID 1098); details: small-molecule microarray binding, fluorescence 635 nm; higher = more signal;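 further: score merges spot fluorescence intensity with its signal-to-noise ratio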
[12] = small-molecule microarray binders of probe aDKK1, primary screen, biochemical, biotinylated probe, 635/667 nm fluorescence (AID 1099); details: higher = more signal;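 further: score merges 667nm spot fluorescence with signal to noise across triplicate slides; reference of the scale not given here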
[13] = small-molecule microarray binders of probe aCHRDL2, primary screen, biochemical, biotinylated probe, 635/667 nm fluorescence (AID 1100); details: higher = more signal
[14] = splicing luciferase reporter signal modulators, primary screen, spliceosome inhibition project, cell-based, HEK293, splice +/- reporter (AID 1101); details: luminescence, 24 h, higher = more signal, called active from +8 up or from −8 down;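 further: HEK293 cells carrying a splicing-competent luciferase reporter gene; test concentration not given here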
[15] = molecular target: Fibroblast growth factor 10 (Homo sapiens) (UniProt O15520); assay: FGF10 binders on small-molecule microarrays, primary screen, biochemical, small-molecule microarray, 635 nm fluorescence (AID 1102); details: FGF10 binding, fluorescence 635 nm, higher = more signal
[16] = system: glycogen synthase kinase-3 (GSK3A per assay name; protocol says GSK3B); assay: GSK3 binders on small-molecule microarrays, primary screen, biochemical, small-molecule microarray, 635 nm fluorescence, GSK3A (AID 1103); details: small-molecule microarray binding, fluorescence 635 nm; higher = more signal; further: the record names both GSK3A and GSK3B
[17] = molecular target: Epidermal growth factor receptor (Homo sapiens) (UniProt P00533); assay: EGFR binders on small-molecule microarrays, primary screen, biochemical, small-molecule microarray, 635 nm fluorescence (AID 1104); details: EGFR binding, higher = more signal;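 further: score merges 667 nm emission intensity with spot signal to noise over triplicate slides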
[18] = molecular target: Follistatin-related protein 3 (Homo sapiens) (UniProt O95633); assay: FSTL3 binders on small-molecule microarrays, primary screen, biochemical, small-molecule microarray, 635 nm fluorescence (AID 1105); details: FSTL3 binding, higher = more signal;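 further: score merges emission near 667 nm and signal to noise per printed spot across three slides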
[19] = molecular target: Dickkopf-related protein 1 (Homo sapiens) (UniProt O94907); assay: DKK1 binders on small-molecule microarrays, primary screen, biochemical, small-molecule microarray, 635 nm fluorescence scan (AID 1106); details: DKK1 binding, higher = more signal;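 further: score merges emission near 667 nm with signal to noise over three replicate slides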
[20] = system: Inhibin beta A chain (activin A); assay: INHBA (activin A) binders on microarrays, primary screen, biochemical, small-molecule microarray, 635 nm fluorescence scan (AID 1107); details: small-molecule microarray binding, higher = more signal;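 further: mouse activin A protein probed at 4.33 µg/mL on printed slides; score merges bound-protein fluorescence near 667 nm with spot signal-to-noise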

Torsin-1A-interacting protein 2 (Homo sapiens), sequence (Q8NFQ8 whole entry, looked up): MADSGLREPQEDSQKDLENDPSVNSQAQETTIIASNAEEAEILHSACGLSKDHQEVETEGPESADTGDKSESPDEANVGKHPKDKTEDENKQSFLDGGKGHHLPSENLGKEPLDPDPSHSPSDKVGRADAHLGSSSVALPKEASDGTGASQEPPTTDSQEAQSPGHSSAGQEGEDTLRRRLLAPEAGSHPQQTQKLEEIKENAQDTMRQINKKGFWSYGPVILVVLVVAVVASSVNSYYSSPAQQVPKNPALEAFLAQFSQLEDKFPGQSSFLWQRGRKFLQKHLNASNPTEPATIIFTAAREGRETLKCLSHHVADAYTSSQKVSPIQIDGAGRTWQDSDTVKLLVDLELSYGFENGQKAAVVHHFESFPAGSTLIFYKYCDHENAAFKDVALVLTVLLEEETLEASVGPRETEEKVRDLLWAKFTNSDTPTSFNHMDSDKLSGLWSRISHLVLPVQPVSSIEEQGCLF
Dickkopf-related protein 1 (Homo sapiens), sequence (O94907 whole entry, looked up): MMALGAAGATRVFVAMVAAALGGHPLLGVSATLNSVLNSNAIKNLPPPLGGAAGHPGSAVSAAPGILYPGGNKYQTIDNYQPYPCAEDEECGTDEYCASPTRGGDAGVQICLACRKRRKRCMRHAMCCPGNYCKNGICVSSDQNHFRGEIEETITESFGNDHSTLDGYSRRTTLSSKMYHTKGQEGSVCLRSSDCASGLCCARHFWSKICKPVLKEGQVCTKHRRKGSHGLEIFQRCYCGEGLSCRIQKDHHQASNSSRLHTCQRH
Neurogenic locus notch homolog protein 3 (Homo sapiens), sequence (Q9UM47 whole entry, looked up): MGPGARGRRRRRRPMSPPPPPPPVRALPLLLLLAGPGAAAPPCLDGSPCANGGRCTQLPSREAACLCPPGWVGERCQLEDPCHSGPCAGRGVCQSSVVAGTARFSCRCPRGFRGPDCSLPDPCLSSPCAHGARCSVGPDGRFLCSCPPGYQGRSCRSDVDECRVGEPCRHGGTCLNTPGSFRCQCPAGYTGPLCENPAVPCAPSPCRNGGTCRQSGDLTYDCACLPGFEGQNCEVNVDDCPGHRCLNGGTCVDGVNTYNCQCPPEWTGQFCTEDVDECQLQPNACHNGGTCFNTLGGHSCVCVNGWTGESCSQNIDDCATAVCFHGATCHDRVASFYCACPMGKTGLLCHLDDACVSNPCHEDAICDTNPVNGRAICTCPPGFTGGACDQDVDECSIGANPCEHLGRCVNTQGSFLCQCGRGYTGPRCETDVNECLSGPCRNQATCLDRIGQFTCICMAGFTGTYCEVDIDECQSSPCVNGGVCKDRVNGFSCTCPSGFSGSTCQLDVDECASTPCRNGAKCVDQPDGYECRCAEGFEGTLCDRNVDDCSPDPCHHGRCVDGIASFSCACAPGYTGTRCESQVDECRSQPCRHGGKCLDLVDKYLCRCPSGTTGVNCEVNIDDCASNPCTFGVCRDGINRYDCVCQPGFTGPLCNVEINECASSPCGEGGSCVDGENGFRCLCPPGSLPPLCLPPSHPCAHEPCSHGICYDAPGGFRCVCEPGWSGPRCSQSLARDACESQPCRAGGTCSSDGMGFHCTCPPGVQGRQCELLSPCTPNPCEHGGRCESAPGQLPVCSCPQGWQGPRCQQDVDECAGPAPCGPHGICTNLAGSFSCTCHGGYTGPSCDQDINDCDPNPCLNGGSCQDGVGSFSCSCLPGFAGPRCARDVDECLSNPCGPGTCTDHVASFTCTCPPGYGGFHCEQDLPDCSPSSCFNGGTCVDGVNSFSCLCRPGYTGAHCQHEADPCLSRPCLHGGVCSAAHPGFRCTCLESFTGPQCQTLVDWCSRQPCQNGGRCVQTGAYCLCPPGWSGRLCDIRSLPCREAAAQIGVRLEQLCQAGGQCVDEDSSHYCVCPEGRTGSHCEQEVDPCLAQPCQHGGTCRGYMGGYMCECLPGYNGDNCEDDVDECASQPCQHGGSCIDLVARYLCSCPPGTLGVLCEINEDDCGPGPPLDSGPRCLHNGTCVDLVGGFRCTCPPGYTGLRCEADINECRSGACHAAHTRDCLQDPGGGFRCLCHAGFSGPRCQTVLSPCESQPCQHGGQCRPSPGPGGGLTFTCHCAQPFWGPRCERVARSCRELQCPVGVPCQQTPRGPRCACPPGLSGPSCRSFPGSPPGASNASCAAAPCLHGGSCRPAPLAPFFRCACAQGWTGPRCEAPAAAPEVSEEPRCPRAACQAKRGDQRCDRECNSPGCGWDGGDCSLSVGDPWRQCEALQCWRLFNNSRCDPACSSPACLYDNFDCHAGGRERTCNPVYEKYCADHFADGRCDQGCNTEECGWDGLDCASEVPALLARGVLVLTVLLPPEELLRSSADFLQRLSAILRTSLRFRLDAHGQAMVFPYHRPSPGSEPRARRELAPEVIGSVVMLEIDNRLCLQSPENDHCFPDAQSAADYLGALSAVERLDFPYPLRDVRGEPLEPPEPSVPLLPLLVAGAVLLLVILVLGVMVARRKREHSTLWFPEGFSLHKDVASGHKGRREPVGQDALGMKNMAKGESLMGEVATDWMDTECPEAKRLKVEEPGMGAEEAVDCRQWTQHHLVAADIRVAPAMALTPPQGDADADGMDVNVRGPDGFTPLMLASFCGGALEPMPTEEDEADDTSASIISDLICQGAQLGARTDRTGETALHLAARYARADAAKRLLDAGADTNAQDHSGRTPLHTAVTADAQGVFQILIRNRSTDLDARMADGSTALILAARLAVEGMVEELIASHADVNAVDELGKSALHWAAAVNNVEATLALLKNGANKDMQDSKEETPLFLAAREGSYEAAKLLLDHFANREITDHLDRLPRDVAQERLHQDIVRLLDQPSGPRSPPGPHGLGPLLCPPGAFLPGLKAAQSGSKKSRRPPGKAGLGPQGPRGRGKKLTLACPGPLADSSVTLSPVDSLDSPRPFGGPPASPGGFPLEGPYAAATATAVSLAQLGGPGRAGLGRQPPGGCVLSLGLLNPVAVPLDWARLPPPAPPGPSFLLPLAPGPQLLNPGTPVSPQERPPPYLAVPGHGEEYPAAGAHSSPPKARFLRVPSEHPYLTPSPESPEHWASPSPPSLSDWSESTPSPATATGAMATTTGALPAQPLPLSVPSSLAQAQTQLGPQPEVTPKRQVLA
Epidermal growth factor receptor (Homo sapiens), sequence (P00533 whole entry, looked up): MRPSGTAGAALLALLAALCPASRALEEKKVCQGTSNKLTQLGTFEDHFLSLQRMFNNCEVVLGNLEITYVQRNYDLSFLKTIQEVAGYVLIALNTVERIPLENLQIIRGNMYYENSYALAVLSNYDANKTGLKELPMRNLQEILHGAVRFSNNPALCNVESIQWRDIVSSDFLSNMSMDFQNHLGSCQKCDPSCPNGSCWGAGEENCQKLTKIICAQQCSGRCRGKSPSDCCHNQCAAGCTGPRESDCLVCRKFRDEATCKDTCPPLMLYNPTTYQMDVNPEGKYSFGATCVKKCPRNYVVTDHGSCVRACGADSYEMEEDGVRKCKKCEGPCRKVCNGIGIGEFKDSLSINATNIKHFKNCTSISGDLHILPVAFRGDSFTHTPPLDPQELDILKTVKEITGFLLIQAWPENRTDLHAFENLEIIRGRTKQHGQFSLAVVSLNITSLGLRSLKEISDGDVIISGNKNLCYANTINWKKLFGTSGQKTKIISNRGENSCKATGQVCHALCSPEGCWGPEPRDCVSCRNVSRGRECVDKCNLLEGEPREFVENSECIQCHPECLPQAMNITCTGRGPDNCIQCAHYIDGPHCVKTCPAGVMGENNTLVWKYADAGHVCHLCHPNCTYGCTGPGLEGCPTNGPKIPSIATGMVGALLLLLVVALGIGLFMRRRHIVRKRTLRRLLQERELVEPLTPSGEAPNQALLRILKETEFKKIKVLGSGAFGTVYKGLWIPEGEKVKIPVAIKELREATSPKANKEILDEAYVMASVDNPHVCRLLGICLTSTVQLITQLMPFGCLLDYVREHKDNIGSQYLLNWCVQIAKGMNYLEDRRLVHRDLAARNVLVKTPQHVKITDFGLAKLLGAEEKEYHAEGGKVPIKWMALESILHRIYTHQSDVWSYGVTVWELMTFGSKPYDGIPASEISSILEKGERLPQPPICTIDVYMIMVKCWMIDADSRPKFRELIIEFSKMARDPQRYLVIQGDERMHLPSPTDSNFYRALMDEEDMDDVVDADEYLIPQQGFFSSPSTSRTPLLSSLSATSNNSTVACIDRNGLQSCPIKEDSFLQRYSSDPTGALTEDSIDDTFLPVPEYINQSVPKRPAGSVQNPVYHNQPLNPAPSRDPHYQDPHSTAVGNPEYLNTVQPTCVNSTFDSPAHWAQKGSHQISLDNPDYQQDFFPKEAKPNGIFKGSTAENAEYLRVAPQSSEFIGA
Fibroblast growth factor 10 (Homo sapiens), sequence (O15520 whole entry, looked up): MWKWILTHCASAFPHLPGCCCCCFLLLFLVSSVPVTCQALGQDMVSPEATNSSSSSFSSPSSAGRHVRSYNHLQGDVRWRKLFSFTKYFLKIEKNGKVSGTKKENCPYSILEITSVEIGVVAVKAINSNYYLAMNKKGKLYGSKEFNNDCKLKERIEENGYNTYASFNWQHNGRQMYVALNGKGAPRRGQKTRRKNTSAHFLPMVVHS
Follistatin-related protein 3 (Homo sapiens), sequence (O95633 whole entry, looked up): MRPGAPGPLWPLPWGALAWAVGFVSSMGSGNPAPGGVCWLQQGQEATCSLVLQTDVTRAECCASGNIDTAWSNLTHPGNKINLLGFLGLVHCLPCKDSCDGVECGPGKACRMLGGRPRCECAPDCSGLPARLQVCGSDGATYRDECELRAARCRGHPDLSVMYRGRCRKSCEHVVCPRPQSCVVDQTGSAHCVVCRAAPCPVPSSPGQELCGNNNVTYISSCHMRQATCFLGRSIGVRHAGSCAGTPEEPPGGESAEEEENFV

SMILES | composite z-score [1] | z-score [2] | z-score [3] | z-score [4] | composite z-score [5] | z-score [6] | composite z-score [7] | composite z-score [8] | composite z-score [9] | composite z-score [10] | composite z-score [11] | composite z-score [12] | composite z-score [13] | z-score [14] | composite z-score [15] | composite z-score [16] | composite z-score [17] | composite z-score [18] | composite z-score [19] | composite z-score [20]
COc1ccc(C#Cc2ccc3c(c2)[C@]2(C(=O)N3)[C@H](c3ccc(OCCO)cc3)N3[C@H](c4ccccc4)[C@H](c4ccccc4)OC(=O)[C@H]3[C@@H]2C(=O)O)cc1 | 1.54 | 2.83 (inactive) | 0.685 (inactive) | 1.4 (inactive) | 3.21 | 2.57 (inactive) | -0.232 | 1.29 | 1.04 | 0.0649 | 0.955 | 0.606 | 0.176 | -1.35 (inactive) | 1.42 | 1.22 | 0.398 | 1.44 | 0.183 | 0.751
C=CCC(OC(C)=O)[C@@H]1[C@@H](N(Cc2ccc(-c3cccc(C(F)(F)F)c3)o2)C(=O)Cc2ccc(OC)cc2)c2cc(OCCCO)ccc2N1C(=O)c1ccc2ccccc2n1 (stereo not given in full) | -0.538 | 0.195 (inactive) | 0.153 (inactive) | -0.44 (inactive) | 0.806 | -0.555 (inactive) | -0.0998 | -0.306 | -0.412 | -0.0828 | 0.51 | -0.107 | 0.621 | -0.492 (inactive) | 0.104 | -1.24 | -0.567 | 0.0391 | 0.062 | 1.58
Cc1ccccc1C(O)C1C=CC2C(=O)N(c3ccccc3)C(=O)C2N1Nc1ccccc1F (stereo not given) | 1.16 | 0.0769 (inactive) | 0.592 (inactive) | 0.764 (inactive) | 3.41 | -0.927 (inactive) | 0.496 | -0.471 | 1.12 | 0.0122 | 1.31 | 0.938 | 1.23 | 0.476 (inactive) | 0.77 | 0.45 | 0.153 | 0.836 | -0.6 | 1.04
CC(C)C[C@@H]1NC(=O)[C@@H]2C[C@H](C(=O)O)[C@H](c3ccc(O)cc3)N2C1=O | 1.54 | -1.45 (inactive) | -1.34 (inactive) | -0.42 (inactive) | 1.77 | 2.31 (inactive) | -0.0433 | 1.02 | 1.09 | 0.0226 | 1.44 | 0.361 | 0.383 | -0.687 (inactive) | 0.914 | 1.31 | 0.801 | 1.25 | 0.976 | -0.0021
CN(C)CCCC[C@@H]1NC(=O)[C@H]2C[C@@H](C(=O)NCc3ccc(F)cc3)[C@@H](c3ccc(O)cc3)N2C1=O | 1.56 | -0.42 (inactive) | -1.1 (inactive) | -0.462 (inactive) | 1.42 | 0.539 (inactive) | 0.0672 | 1.78 | 0.719 | 0.0579 | 0.298 | 0.0179 | -0.4 | 0.163 (inactive) | 1.2 | 0.902 | 0.0583 | 0.571 | 0.776 | 0.853
